Reference: PubChem BioAssay AID1159580 (chemical genetic matrix, 2015)
In all, about 5,500 compounds went through this assay and about 2,000 (36%) were called active. Inconclusive results (about 18%) are left out. Rule as the data show it: active = normalized growth mostly below about 0.91 (no sharp cut-off); inconclusive = no clear call, values can overlap the other calls; inactive = mostly above about 0.92. The list shows a part of the results.

Assay: chemical genetic growth profiling, strain panel (AID 1159580);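 also: tested at 20 µM; growth read once vehicle control cultures reached saturation at 30 °C; 1 = growth at the plate median or of vehicle wells; lower values mean less growth of the strain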
Settings: growth OD

Measured: normalized growth

NC(N)=NS(=O)(=O)c1ccc(N)cc1
inactive: S. cerevisiae deletion strains, locus YJR066W, strain TOR1, active compounds read low 0.909 | S. cerevisiae deletion strains, locus YKL009W, strain mrt4, active compounds read low 0.993 | S. cerevisiae deletion strains, locus YKL068W, active compounds read low 1 | S. cerevisiae deletion strains, locus YKL085W, strain MDH1 (second series), active compounds read low 1.02 | S. cerevisiae deletion strains, locus YKL085W, strain MDH1, active compounds read low 1.02 | S. cerevisiae deletion strains, locus YKL160W, strain elf1, active compounds read low 0.996 | S. cerevisiae deletion strains, locus YKL190W, strain CNB1, active compounds read low 1.01 | S. cerevisiae deletion strains, locus YKR001C, strain vps1, active compounds read low 1.01 | S. cerevisiae deletion strains, locus YKR026C, strain gcn3, active compounds read low 0.955 | S. cerevisiae deletion strains, locus YKR091W, strain srl3, active compounds read low 0.991 | S. cerevisiae deletion strains, locus YLL001W, strain dnm1, active compounds read low 0.998 | S. cerevisiae deletion strains, locus YLL026W, active compounds read low 0.991 | S. cerevisiae deletion strains, locus YLL041C, strain sdh2, active compounds read low 0.973 | S. cerevisiae deletion strains, locus YLR027C, strain aat2, active compounds read low 0.974 | S. cerevisiae deletion strains, locus YLR039C, strain RIC1, active compounds read low 1.02 | S. cerevisiae deletion strains, locus YLR058C, strain SHM2, active compounds read low 1.02 | S. cerevisiae deletion strains, locus YLR102C, strain apc9, active compounds read low 0.986 | S. cerevisiae deletion strains, locus YLR113W, strain HOG1, active compounds read low 0.967 | S. cerevisiae deletion strains, locus YLR221C, strain rsa3, active compounds read low 0.984 | S. cerevisiae deletion strains, locus YLR258W, strain gsy2, active compounds read low 0.998 | S. cerevisiae deletion strains, locus YLR262C, strain YPT6 (second series), active compounds read low 0.984 | S. cerevisiae deletion strains, locus YLR262C, strain YPT6, active compounds read low 1.03 | S. cerevisiae deletion strains, locus YLR268W, strain sec22, active compounds read low 0.996 | S. cerevisiae deletion strains, locus YLR320W, strain mms22, active compounds read low 0.992 | S. cerevisiae deletion strains, locus YLR330W, strain CHS5, active compounds read low 1.01 | S. cerevisiae deletion strains, locus YLR342W, strain FKS1 (second series), active compounds read low 1.01 | S. cerevisiae deletion strains, locus YLR342W, strain FKS1, active compounds read low 0.977 | S. cerevisiae deletion strains, locus YLR357W, strain rsc2, active compounds read low 0.986 | S. cerevisiae deletion strains, locus YLR370C, strain arc18, active compounds read low 0.981 | S. cerevisiae deletion strains, locus YLR371W, strain rom2, active compounds read low 0.993 | S. cerevisiae deletion strains, locus YLR384C, strain iki3, active compounds read low 0.995 | S. cerevisiae deletion strains, locus YLR418C, strain cdc73, active compounds read low 0.994 | S. cerevisiae deletion strains, locus YML016C, strain PPZ1, active compounds read low 1.01 | S. cerevisiae deletion strains, locus YML032C, strain rad52, active compounds read low 0.987 | S. cerevisiae deletion strains, locus YML120C, strain ndi1, active compounds read low 0.978 | S. cerevisiae deletion strains, locus YML124C, strain tub3, active compounds read low 0.992 | S. cerevisiae deletion strains, locus YMR058W, strain fet3, active compounds read low 0.984 | S. cerevisiae deletion strains, locus YMR078C, strain ctf18, active compounds read low 0.997 | S. cerevisiae deletion strains, locus YMR125W, strain sto1, active compounds read low 0.966 | S. cerevisiae deletion strains, locus YMR129W, active compounds read low 0.997 | S. cerevisiae deletion strains, locus YMR205C, strain PFK2, active compounds read low 1 | S. cerevisiae deletion strains, locus YMR223W, strain ubp8, active compounds read low 0.996 | S. cerevisiae deletion strains, locus YMR231W, strain pep5, active compounds read low 1 | S. cerevisiae deletion strains, locus YMR307W, strain GAS1, active compounds read low 1.03 | S. cerevisiae deletion strains, locus YNL067W, strain RPL9B, active compounds read low 1.03 | S. cerevisiae deletion strains, locus YNL071W, strain lat1, active compounds read low 0.986 | S. cerevisiae deletion strains, locus YNL128W, strain TEP1, active compounds read low 1.03 | S. cerevisiae deletion strains, locus YNL153C, strain GIM3, active compounds read low 1.04 | S. cerevisiae deletion strains, locus YNL183C, strain NPR1, active compounds read low 0.918 | S. cerevisiae deletion strains, locus YNL209W, strain ssb2, active compounds read low 0.993 | S. cerevisiae deletion strains, locus YNL233W, strain BNI4, active compounds read low 1.03 | S. cerevisiae deletion strains, locus YNL248C, strain rpa49, active compounds read low 0.972 | S. cerevisiae deletion strains, locus YNL250W, strain rad50, active compounds read low 0.987 | S. cerevisiae deletion strains, locus YNL271C, strain bni1, active compounds read low 0.985 | S. cerevisiae deletion strains, locus YNL298W, strain CLA4, active compounds read low 0.994 | S. cerevisiae deletion strains, locus YNL307C, strain MCK1, active compounds read low 0.987 | S. cerevisiae deletion strains, locus YNL322C, strain KRE1 (second series), active compounds read low 0.967 | S. cerevisiae deletion strains, locus YNR049C, strain mso1, active compounds read low 0.981 | S. cerevisiae deletion strains, locus YNR052C, strain pop2, active compounds read low 0.986 | S. cerevisiae deletion strains, locus YOL006C, strain TOP1, active compounds read low 1.09 | S. cerevisiae deletion strains, locus YOL012C, strain htz1 0.841 | S. cerevisiae deletion strains, locus YOL147C, strain pex11, active compounds read low 0.992 | S. cerevisiae deletion strains, locus YOR001W, strain rrp6, active compounds read low 0.986 | S. cerevisiae deletion strains, locus YOR061W, strain CKA2, active compounds read low 1.02 | S. cerevisiae deletion strains, locus YOR069W, strain VPS5, active compounds read low 1.01 | S. cerevisiae deletion strains, locus YOR070C, strain gyp1, active compounds read low 0.979 | S. cerevisiae deletion strains, locus YOR080W, strain dia2, active compounds read low 0.985 | S. cerevisiae deletion strains, locus YOR083W, strain WHI5, active compounds read low 0.979 | S. cerevisiae deletion strains, locus YOR106W, strain vam3, active compounds read low 0.976 | S. cerevisiae deletion strains, locus YOR136W, strain idh2, active compounds read low 0.986 | S. cerevisiae deletion strains, locus YOR144C, strain elg1, active compounds read low 0.99 | S. cerevisiae deletion strains, locus YOR184W, strain ser1, active compounds read low 1.02 | S. cerevisiae deletion strains, locus YOR231W, strain MKK1, active compounds read low 0.98 | S. cerevisiae deletion strains, locus YOR265W, strain rbl2, active compounds read low 0.979 | S. cerevisiae deletion strains, locus YOR270C, strain vph1, active compounds read low 0.973 | S. cerevisiae deletion strains, locus YOR290C, strain snf2, active compounds read low 0.992 | S. cerevisiae deletion strains, locus YOR316C, strain cot1, active compounds read low 0.993 | S. cerevisiae deletion strains, locus YPL051W, strain arl3, active compounds read low 0.997 | S. cerevisiae deletion strains, locus YPL055C, strain LGE1, active compounds read low 1.07 | S. cerevisiae deletion strains, locus YPL078C, strain atp4, active compounds read low 0.994 | S. cerevisiae deletion strains, locus YPL106C, strain sse1, active compounds read low 0.953 | S. cerevisiae deletion strains, locus YPL240C, strain hsp82, active compounds read low 0.991 | S. cerevisiae deletion strains, locus YPL256C, strain CLN2, active compounds read low 0.953 | S. cerevisiae deletion strains, locus YPR119W, strain clb2, active compounds read low 0.994 | S. cerevisiae deletion strains, locus YPR141C, strain kar3, active compounds read low 0.997 | S. cerevisiae deletion strains, locus YPR163C, strain tif3, active compounds read low 0.997 | S. cerevisiae deletion strains, locus YPR167C, strain met16, active compounds read low 0.993 | S. cerevisiae deletion strains, strain wtn01, active compounds read low 0.988 | S. cerevisiae strains, strain wild type, active compounds read low 1.02
